Source: PubChem
Compounds with a hit are over-represented: about 3.7% of the library has one in this group of screens.
FMDV inh – High Throughput Screening for Foot and Mouth Disease Virus Antivirals; FMDV antiviral cell-based qHTS; Potency, µM (highest dose often 57.9 µM), for inactives: at the top dose activity change, negative = inhibition, usual class: inhibitors; 410,000 tested, 1.2% active; AID 1159524, 2015; calls by dose curve; tested in HEK293T cells; note: read-out not given here; nearly all actives have a fitted effect of over 45% in size
Sm TGR block – qHTS Assay for the Inhibitors of Schistosoma Mansoni Peroxiredoxins; Schistosoma mansoni thioredoxin glutathione reductase (TGR), Q962Y6; purified TGR, DTNB reduction, TNB absorbance 405 nm; Potency, µM (doses to about 114 µM), without a hit: at the highest dose activity change, negative = inhibition, actives largely listed as inhibitors; 360,000 tested, 3% active; AID 485364, 2010; note: nearly all actives have a fitted effect of over 60% in size
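Kinetic colorimetric format: TGR-catalysed, NADPH-driven DTNB reduction monitored via TNB absorbance. Enzyme dispensed at 20 nM; compound exposure 15 min at room temperature before reaction start.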
RE007 growth inh – qHTS Assay for Inhibitors of the HIV-1 protein Vpr. S. pombe RE007 Vpr strain, BacTiter-Glo ATP luminescence, 24 h. Potency, µM (highest dose often 92.2 µM), without a hit: at the top dose activity change, negative = less growth, most hits filed as inhibitors. 360,000 tested, 0.21% active; active = well fitted falling curve with a large enough effect; inconclusive = small, poorly fitted or top-dose-only effect; inactive = no such curve, though single readings can be large or run the other way; note: nearly all actives have a fitted effect of over 50% in size
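Fission yeast strain RE007, carrying one chromosomally integrated HIV-1 vpr copy, was seeded at OD 0.01 in PMG+AL medium with 23 nL pinned compound. After 24 h at 30 °C and 99% humidity, viability was read by BacTiter-Glo luminescence.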
Tb PYK inh – qHTS of Trypanosoma Brucei Inhibitors; pyruvate kinase (Trypanosoma brucei), Q57TT1; TbPYK enzyme, Kinase-Glo Plus ATP luminescence, 45 min; Potency, µM (highest dose often 76.8 µM), for inactives: at the highest dose activity, negative = inhibition, actives largely listed as inhibitors; 410,000 tested, 0.12% active; AID 624173, 2012; note: nearly all actives have a fitted effect of over 50% in size
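Assay buffer: 50 mM TEA pH 7.2, 100 mM KCl, 10 mM MgCl2, 0.05% BSA, 0.01% Tween-20. Pyruvate kinase from T. brucei plus substrate met compound, then ADP (130 uM final). Luminescence was read post 45 min RT.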
* = called active by the depositor; ? = inconclusive; . = not tested or not shown; [ ] = remark or other dose. Unless noted, calls come from the whole dose curve; as a rule, active = well fitted curve in the direction sought with a large enough effect; inconclusive = small, poorly fitted or top-dose-only effect, or another doubt; inactive = no such curve, though single readings can be large; an effect the other way counts as inactive or inconclusive. % is set by controls: 0 for no effect and ±100 for the full control effect; potency is the fitted concentration of half-maximal effect.

SMILES	FMDV inh	Sm TGR block	RE007 growth inh	Tb PYK inh
CC(C)(C)NC(=O)C(c1ccc(C#N)cc1)n1c(=O)c(-c2ccco2)nc2ccccc21 (stereo not drawn)	-5%	.	4%	.
CC(=O)Nc1cc([As](=O)(O)O)ccc1O	-15%	7.1µM*	-5%	0%
COc1cccc(C(c2c(O)cc(C)n(Cc3ccco3)c2=O)N2CCC(C)CC2)c1 (stereo not drawn)	-20%	11µM*	.	6%
CN(C)CCCN(C(=O)c1cc2cc([N+](=O)[O-])ccc2s1)c1nc2cc3c(cc2s1)OCCO3	40µM*	4%	28%	-7%
O=C(CCCSc1nc2ccccc2[nH]1)N1CCN(c2ccccc2)CC1	?	4%	-19%	-4%
O=C(CCl)Nc1ccc(Oc2cnc3ccccc3n2)cc1	20µM*	-27%	9%	2%
CCCCCCn1c(N2CCC(C)CC2)nc2c1c(=O)[nH]c(=O)n2C	20µM*	18%	6%	10%
Cc1ccc(S(=O)(=O)c2nc(-c3ccccc3F)oc2N2CC(C)OC(C)C2)cc1 (stereo not drawn)	27%	20µM*	10%	-4%
CC1CCCN(C(=O)c2cc3ccc4cccnc4c3[nH]2)C1 (stereo not drawn)	14µM*	1%	.	?
COc1cc2c(cc1OC)[C@@H](Cc1cc(OC)c(OC)c(OC)c1)[N@+](C)(CCCOC(=O)CC/C=C/CCC(=O)OCCC[N@+]1(C)CCc3cc(OC)c(OC)cc3[C@H]1Cc1cc(OC)c(OC)c(OC)c1)CC2	.	.	.	-1%
Cc1ccc(NC(=S)NCc2cccnc2)cc1	17%	?	-9%	-8%
O=C(c1ccc(Br)c([N+](=O)[O-])c1)N1CCN(Cc2ccccc2)CC1	-27%	1%	-24%	-1%
Cc1cc(C)nc(SC(C(=O)O)c2ccccc2)n1 (stereo not drawn)	2%	1%	2%	1%
COc1ccc(NS(=O)(=O)c2cccc(NC(=O)c3ccc(Cl)nc3)c2)cc1	32µM*	17%	13%	-5%
CCc1ccccc1Nc1sc(C(=O)c2cccc(OC)c2)c(N)c1S(=O)(=O)c1ccccc1	-15%	1%	.	1%
S=C(NCc1cccnc1)Nc1cccc(Cl)c1	41%	32µM*	-5%	-12%
Cc1ccc(Nc2ccc3nonc3c2[N+](=O)[O-])cc1	-11%	8%	-10%	2%
Cc1ccc(N2C(=O)NC(=O)C3(Cc4ccccc4N4CCN(c5ccccc5)CC43)C2=O)cc1 (stereo not drawn)	55%	18µM*	23%	-5%
O=C(C1CCN(C2CC(=O)N(c3ccc(F)cc3)C2=O)CC1)N1CCOCC1 (stereo not drawn)	-13%	?	50µM*	6%
COCC(=O)Nc1cc(C(=O)N2CCc3sccc3C2)c2c(c1)nc(-c1ccncc1)n2C	1%	.	.	.
COc1cccc(N2CCN(c3ncnc4c3cnn4-c3ccc(C)cc3C)CC2)c1	4µM*	-1%	-5%	5%
COc1ccc(C(=O)Nc2ccc(OCc3ccccc3)cc2)cc1[N+](=O)[O-]	0%	3%	1%[3.69 µM]	.
CCOc1ccc(/C=C/C2=CC(C)(C)NC(=S)N2)cc1	-10%	8.9µM*	-17%	1%
CCN1C=C(Cc2ccccc2C)C2=C(C1)C(c1ccccc1C)C(C#N)=C(N)O2 (stereo not drawn)	?	45µM*	4%	3%
COCCc1nn2c(=O)cc(COC(=O)COc3ccccc3C)nc2s1	-8%	0%	.	0%
SMILES	FMDV inh	Sm TGR block	RE007 growth inh	Tb PYK inh
O=C(OCc1cc(=O)n2nc(-c3cccs3)sc2n1)c1ccccc1Br	0%	2%	.	-4%
O=C(CN1CCC(c2nc3ccccc3s2)CC1)NCc1cccs1	16µM*	-23%	-4%	2%
O=S(=O)(c1ccccc1)c1nc(-c2ccco2)oc1NCc1ccco1	-10%	35µM*	14%	-6%
Cc1ccc(/C=C2\SC(=S)N(CCC(=O)N3CCCCC3)C2=O)cc1	5%	5%	20%	-3%
CCOc1ccc(-c2nonc2NC(=O)c2ccc(C)cc2)cc1OCC	6%	0%	.	1%
Cc1ccc(Cn2ncc(Cl)c(Cl)c2=O)cc1	40µM*	3.5µM*	12%	0%
